Screens (PubChem)
In the library only some 11% were active in any assay of this set; here they are far more common.
HTT ATP protect: Huntington cell model cytoprotection by ATP luminescence; PC12 HTT-Q103 induced, cytoprotection, ATP luminescence, 40 h; Potency, µM (titrated, usually from 56.4 µM), inactives show cytoprotection (ATP increase), hits mostly activators; 230,000 tested, 0.14% active; active = well fitted curve in the direction sought with a large enough effect; inconclusive = small, poorly fitted or top-dose-only effect, or another doubt; inactive = no such curve, though single readings can be large; an effect the other way counts as inactive or inconclusive; also: potency is read from the fitted curve at half-maximal effect; % of control where 0% means no effect; nearly all actives have a fitted effect of over 45% in size
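Readout: ATPlite luminescence (ATP level). Model: stable PC12, inducible Htt exon1 Q103-GFP. Inducer: tebufenozide, 100 nM final. Compounds: dose series. No G418 in medium.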
HttQ103 aggreg: reduces HttQ103-GFP aggregates in PC12 cells | 220,000 tested, 1.1% active | Potency, µM (titrated, usually from 46.1 µM), inactives show at the top dose activity change, negative = inhibition, most hits filed as inhibitors | PC12 HttQ103-GFP aggregates, Acumen cytometry, 40 h; active = well fitted curve in the direction sought with a large enough effect; inconclusive = small, poorly fitted or top-dose-only effect, or another doubt; inactive = no such curve, though single readings can be large; an effect the other way counts as inactive or inconclusive; also: potency is read from the fitted curve at half-maximal effect; % is scaled to controls: 0 for no effect and ±100 for the full control effect; nearly all actives have a fitted effect of over 60% in size
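Huntingtin Q103 exon 1–GFP aggregates in induced PC12 cells (100 nM tebufenozide) were quantified by cytometry from lysates, with compounds dosed in titration.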
PNC assembly inh: perinucleolar compartment assembly inhibition | PC3M PTB-GFP, PNC prevalence imaging, 16 h; hits give low values | 140,000 tested, 3.1% active | activity change (PNC), negative = inhibition, % at 10 µM | AID 2417;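 active = readout at or below -70, meaning at least 70% loss of cells showing the perinucleolar compartment, a nuclear body marking cancer cells; inconclusive = readout between -30 and a set limit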;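 also: plate controls were DMSO wells for no effect and camptothecin positive control wells for full effect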
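Compounds are pinned in duplicate onto adhered PC3M cells stably expressing GFP-tagged PTB and incubated 16 h at 37 C. Cells are then fixed, nuclei stained with Hoechst, and PNC-positive cells counted.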
ALDH1A1 block: ALDH1A1 (human) enzyme inhibition | P00352 | Purified ALDH1A1, NADH fluorescence, propionaldehyde substrate | Potency, µM (series often up to 75.3 µM), inactives show at the highest dose activity, negative = inhibition, actives largely listed as inhibitors | 220,000 tested, 7.3% active | AID 1030;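 also: potency is read from the fitted curve at half-maximal effect; plate controls were no enzyme wells and a reference inhibitor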
Target sequence (P00352 whole entry, looked up): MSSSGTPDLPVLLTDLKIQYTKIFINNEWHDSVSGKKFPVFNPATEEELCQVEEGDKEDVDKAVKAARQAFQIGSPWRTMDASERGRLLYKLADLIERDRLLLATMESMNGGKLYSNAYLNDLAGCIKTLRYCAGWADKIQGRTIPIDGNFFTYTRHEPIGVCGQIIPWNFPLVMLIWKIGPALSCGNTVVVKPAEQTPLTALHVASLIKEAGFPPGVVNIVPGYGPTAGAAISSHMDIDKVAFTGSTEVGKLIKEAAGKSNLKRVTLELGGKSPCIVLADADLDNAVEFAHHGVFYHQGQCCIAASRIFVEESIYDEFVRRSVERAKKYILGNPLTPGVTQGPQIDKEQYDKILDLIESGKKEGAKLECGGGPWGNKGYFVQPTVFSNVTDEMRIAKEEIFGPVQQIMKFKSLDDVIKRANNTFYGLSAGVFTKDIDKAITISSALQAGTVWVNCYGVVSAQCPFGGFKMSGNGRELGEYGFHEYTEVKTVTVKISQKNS
HPGD inh: blocks human HPGD enzyme activity | Potency, µM, inactives show top-dose activity change, negative = inhibition, usual class: inhibitors | P15428 | 150,000 tested, 4.3% active | AID 894 | purified HPGD, NADH fluorescence kinetic, PGE2 substrate; also: potency is read from the fitted curve at half-maximal effect; % is scaled to controls: 0 for no effect and ±100 for the full control effect
Target sequence (P15428 whole entry, looked up): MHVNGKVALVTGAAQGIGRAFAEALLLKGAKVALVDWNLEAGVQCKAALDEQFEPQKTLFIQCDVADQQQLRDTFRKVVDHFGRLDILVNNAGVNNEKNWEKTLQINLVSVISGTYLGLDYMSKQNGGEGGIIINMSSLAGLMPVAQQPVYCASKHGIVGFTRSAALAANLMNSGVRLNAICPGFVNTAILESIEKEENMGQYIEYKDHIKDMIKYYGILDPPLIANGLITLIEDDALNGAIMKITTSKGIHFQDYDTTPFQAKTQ
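NADH formation kinetics: reaction with 30 uM PGE2 and 1 mM NAD+ (final), 20 nM enzyme, Tris-HCl pH 8 with Tween 20, after 15 min compound preincubation at room temperature. Fluorescence change, last versus first of five reads.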
GoLoco inh red: RGS12 GoLoco-Gai1 interaction inhibition | 230,000 tested, 0.44% active | P63096 | Potency, µM (titrated, usually from 61.6 µM), without a hit: at the highest dose activity, negative = inhibition, usual class: inhibitors | Gai1:RGS12 GoLoco peptide FP, rhodamine, 10 min; active = well fitted inhibition curve with a large enough effect, not every such curve was filed as active; inactive = no such curve, though single readings can be large or run the other way; also: potency is read from the fitted curve at half-maximal effect; % is scaled to controls: 0 for no effect and ±100 for the full control effect; nearly all actives have a fitted effect of over 30% in size
* = called active by the depositor; u = inconclusive; x = not tested or not shown; ! = not confirmed by another sample; [ ] = another dose, or the depositor's remark. Unless noted, calls follow the shape of the dose curve; as a rule, active = well fitted inhibition curve with a large enough effect (not every such curve was filed as active); inconclusive = small, poorly fitted or top-dose-only effect, or another doubt; inactive = no such curve, though single readings can be large or run the other way.

SMILES	HTT ATP protect	HttQ103 aggreg	PNC assembly inh	ALDH1A1 block	HPGD inh	GoLoco inh red
C/C(=N\NS(=O)(=O)c1ccccc1)c1cc(Cl)cc(Cl)c1O	-2%[10 µM]	-12%	x	u	x	7%
COc1cc(NC(=O)CSCC(=O)Nc2cc(OC)cc(OC)c2)cc(OC)c1	7%[10 µM]	-34%[9.22 µM]	x	x	x	-6%
CCC1=C/C(=C/N(C)c2ccccc2)C(=O)S1	19%	0%	4	25µM*	22µM*	18%
CSc1nsc(/C=C/Nc2ccc(O)cc2C)c1C#N	-36%	11%	x	25µM*	x	-49%
O=C(CCc1ccccc1)OCC(=O)c1ccc([N+](=O)[O-])cc1	-10%	3%	x	8.9µM*	x	0%
CCOC(=O)C(=O)/C(=C\N(C)C)c1onc(-c2ccccc2Cl)c1C(=O)OC	-7%[10 µM]	-15%	u	u	14µM*	5%
O=C(CNC(=O)C(c1ccccc1)c1ccccc1)N/N=C/c1ccc(O)c([N+](=O)[O-])c1	14%[10 µM]	-6%	64	13µM*	-15%	5%
COc1ccc2c(c1)-c1nc(N)sc1CC2	5%[10 µM]	-14%[9.22 µM]	x	u	x	-27%
c1ccc(-c2nc(NCc3ccco3)c3ccccc3n2)nc1	-72%	18µM*	6	u	-14%	-3%
N#CC1=C2N=C(N)c3ccccc3N2C2=C(C(=O)CCC2)C1c1ccc(F)cc1 (stereo not drawn)	15%[10 µM]	-11%[9.22 µM]	x	x	x	-3%
C[C@@H](CS(=O)(=O)Cc1ccccc1)C(N)=O	-3%[10 µM]	x	x	0%[13.5 µM]	-13%	3%[14.2 µM]
CCOCCCNC(=O)Cn1cnc2sc(C)c(S(=O)(=O)N3CCN(c4ncccn4)CC3)c2c1=O	-23%	-30%	x	-2%	x	-3%
Cc1c(S(=O)(=O)c2ccccn2)c(N)n(Cc2cccc(Cl)c2)c1C	-12%[10 µM]	-9%[9.22 µM]	x	x	x	44%
Cc1cc(OCC(=O)c2ccc(Br)cc2)ccc1N1C(=O)CCC1=O	9%	-17%[1.84 µM]	-4	u	14µM*	-26%
O=C(NCc1ccccc1C(F)(F)F)C12CN(Cc3ccccc3)CC1C(c1ccc([N+](=O)[O-])cc1)=NO2 (stereo not drawn)	-10%[10 µM]	12%	-119*	25µM*	-17%	-1%
O=C1CNCCCN2CCN(CCCNCC(=O)Nc3ccc(cc3)S(=O)(=O)c3ccc(cc3)NC(=O)CNCCCN3CCN(CCCNCC(=O)Nc4ccc(cc4)S(=O)(=O)c4ccc(cc4)N1)CC3)CC2	-2%[10 µM]	x	x	x	x	x
CCCC(=O)Nc1cccc(-c2nc3ccccc3o2)c1	u	-9%	-107*	-9%	-23%	36%
N#CC1=C2SCCN2C(=O)C(C#N)C12CCCCC2 (stereo not drawn)	4%	6%	u	0.56µM*	x	x
CC(=O)Nc1cccc(NC(=O)CSc2nc3ccccc3o2)c1	x	-9%	32	0%	-6%	-21%
O=C(/C=C/c1cccs1)Nc1scc(-c2ccccc2)c1C(=O)O	-143%	-16%	x	22µM*	x	160%
CCOC(=O)c1c(NC(=O)c2cc(-c3ccc(Cl)s3)nc3ccccc23)sc(C(N)=O)c1C	-14%[10 µM]	13%	-21	7%	-6%	5%
CC1Cc2c(-c3ccccc3)nc3c(c2CO1)CN(CCOc1ccccc1)CC3 (stereo not drawn)	-60%[10 µM]	x	x	-5%[13.5 µM]	x	x
Cc1ccc(S(=O)(=O)N2CCOCC2)cc1NC(=O)COC(=O)CNC(=O)c1ccc(C(C)(C)C)cc1	5%[10 µM]	8%	-7	7.9µM*	-11%	-9%
Cc1ccc(S(=O)(=O)Nc2ccccc2/C=N/c2nc3ccccc3n2C)cc1	-12%[10 µM]	25%	u	5%	-21%	-7%
Cc1ccccc1N1CC(O)(c2ccccc2)[N+]2=C1SCC2 (stereo not drawn)	0%[10 µM]	-19%	-23	13µM*	-3%	-2%
SMILES	HTT ATP protect	HttQ103 aggreg	PNC assembly inh	ALDH1A1 block	HPGD inh	GoLoco inh red
CC1=C(C(=O)OC(C)(C)C)C(c2cccs2)NC(=O)N1 (stereo not drawn)	3%[10 µM]	-13%	-95*	u	-1%	6%
CCn1c2ccccc2c2cc(/C=N/n3cn[nH]c3=S)ccc21	-26%	-13%	55	22µM*	16µM*	-1%
C[C@H]1Cc2c(-c3ccccc3)nc3c(c2CO1)CN(C(=O)NCCc1c[nH]c2ccccc12)CC3	10%[10 µM]	x	x	11%[13.5 µM]	0%	-8%[14.2 µM]
NC(=O)CSCc1c(Cl)cccc1Cl	7%	-9%	-4	1%	2%	-9%
CCn1c2ccccc2c2cc(NC(=O)CNCC3CCCO3)ccc21 (stereo not drawn)	-71%	-10%	x	32µM*	x	5%
CC1(C)CC(=O)C(C(C2=C(O)CC(C)(C)CC2=O)c2cccnc2)C(=O)C1 (stereo not drawn)	-8%[10 µM]	2%	u	14µM*	-7%	-5%
CCN(CC)S(=O)(=O)c1ccc(N2CCCCC2)c(NC(=O)/C=C/c2cc(OC)c(OC)c(OC)c2)c1	u	-6%	u	13µM*	-29%	6%
CCc1[nH]c(=O)c(C#N)c2c1CSC(C)(C)C2	10%[10 µM]	-13%	5	u	u	-28%
Cc1cccc(C(=O)N2CCN(c3ncnc4c3cnn4-c3ccccc3)CC2)c1	-6%[10 µM]	u	-5	10µM*	-4%	-6%
COc1ccc(Br)c(C(=O)NCCC(C)C)c1	x	-6%	-14	6%	13µM*	1%
Cc1oc(-c2cc3c(cc2Cl)OCO3)nc1CN1CCCC1c1ccc(F)cc1 (stereo not drawn)	3%[10 µM]	20%[9.22 µM]	x	-8%	x	22%
Cc1cc(C)c2nc(C(F)(F)F)c(C#N)c(N)c2c1	37%[10 µM]	5.6µM*	20	10%	-11%	8%
COc1cccc(NC(=O)CN(C)C(C)C(=O)Nc2cc([N+](=O)[O-])ccc2Cl)c1 (stereo not drawn)	-27%	0%	x	2%	x	7%
O=S(=O)(c1ccccc1)c1nc(-c2ccco2)oc1NCCCN1CCOCC1	12%[10 µM]	-1%	-4	8.9µM*	-24%	2%
Cc1ccc(S(=O)(=O)/N=c2\sccn2C)cc1	-6%	-15%	99	11%	-7%	-2%
C=Cc1ccc([C@H]2N[C@@H](C(=O)O)CC[C@@H]2C)cc1	-9%[10 µM]	x	x	13%[13.5 µM]	x	x
COC(=O)c1cccc(NC(=O)CSc2nnc(COc3ccccc3)n2C)c1	-9%[10 µM]	7%	-126*	-4%	-21%	2%
COc1cc(-n2c(C)nc3cc(C(=O)N4CCOCC4)ccc32)cc(OC)c1OC	-9%	14%	u	2%	32µM*	8%
CC(=NCc1cccc(Cl)c1)c1nc(-c2ccco2)oc1O	x	u	32	18µM*	-15%	8%
COc1ccc(S(=O)(=O)N2CCCN(CC(=O)Nc3ccc4c(c3)OCO4)CC2)cc1	-16%	7%	47	u	-4%	-9%
Cc1c(C(=O)O)cccc1-c1ccc(/C=C2/NC(=O)N(c3ccccc3)C2=O)o1	28%[10 µM]	27%[9.22 µM]	x	5.6µM*	x	3%
COCCCN1C(=O)c2ccc(C(=O)NCc3ccco3)cc2C1=O	14%	-3%	8	13µM*	-17%	1%
CC(C)CCn1cnc2c(sc3nc4c(cc32)CSC(C)(C)C4)c1=O	-2%[10 µM]	22%	u	1.8µM*	-10%	4%
